# According to PubChem BioAssay (Tox21):
# Records with an inconclusive call do not appear. Unmarked numbers belong to inactive results. Calls follow the shape of the dose curve; as a rule, active = well fitted cell-killing curve with a large enough effect in the repeat runs; inconclusive = weak or mixed curves, or effect the other way; inactive = no such curve, though single readings can be large or run the other way.
# Assay: qHTS assay to identify small molecule antagonists of the peroxisome proliferator-activated receptor gamma (PPARg) signaling pathway - cell viability counter screen (AID 743194); also: nearly all actives have a fitted effect of over 55% in size
# Settings: PPARg-bla HEK293H viability, CellTiter-Glo luminescence, 17 h, co-treated with 50 nM rosiglitazone; series mostly up to 62.6 µM; activity change, negative = cytotoxicity: at the top concentration
# Text: U.S. Tox21 Program National Center for Advancing Translational Sciences [NCATS] NIH Chemical Genomics Center [NCGC] U.S. Environmental Protection Agency [EPA] National Institutes of Environmental Health Sciences [NIEHS] National Toxicology Program [NTP] U.S. Food and Drug Administration [FDA] Tox21 Assay Overview: The peroxisome proliferator-activated receptors (PPARs) are lipid-activated transcription factors of the nuclear receptor superfamily with three distinct subtypes namely PPAR alpha, PPAR delta (also called PPAR beta) and PPAR gamma (PPARg). All these subtypes heterodimerize with Retinoid X receptor (RXR) and these heterodimers regulate transcription of various genes. PPAR-gamma receptor (glitazone receptor) is involved in the regulation of glucose and lipid metabolism. To identify the compounds that activate PPAR-gamma signaling, GeneBLAzer PPAR gamma UAS-bla HEK293H cell line (Invitrogen, Carlsbad, CA, USA) containing a beta-lactamase reporter gene under the control of an Upstream Activator Sequence (UAS) was used to screen the Tox21 compound library. The cytotoxicity of the Tox21 compound library against the PPARg-bla cell line was tested in parallel by measuring the cell viability using CellTiter-Glo assay in the same wells.
# Tox21 Assay Protocol Summary: PPARg-bla cells were dispensed at 3000 cells/5uL/well in 1536-well black wall/clear bottom plates using a Multidrop Combi (Thermo Fisher Scientific, Waltham, MA) dispenser. After the assay plates were incubated at 37 C and 5% CO2 for 5 h, 23 nL of compounds dissolved in DMSO, positive controls or DMSO only was transferred to the assay plate by a Pintool station (Kalypsys, San Diego, CA), followed by addition of 1ul Rosiglitazone (50 nM, final concentration in the wells). The assay plates were incubated at 37 C for 17 h, and then 1 uL of LiveBLAzerTM B/G FRET substrate was added using a Bioraptr Flying Reagent Dispenser (FRD) workstation (Beckman Coulter, Indianapolis, IN, USA). The assay plates were incubated at room temperature for 1 h and fluorescence intensity was measured by an Envision plate reader (PerkinElmer, Shelton, CT). For cell viability readout that measures cytotoxicity, 4 ul/well of CellTiter-Glo reagent was added into the assay plates using a Flying Reagent Dispenser. After 30 min incubation at room temperature, the luminescence intensity in the plates was measured using a ViewLux plate reader (PerkinElmer).
# % is scaled to controls: 0 for no effect and ±100 for the full control effect.
row,Compound,"activity change, negative = cytotoxicity"
1,CC(C)OCCO,20.1%
2,CCCC(C)C(O)CC (stereo not given),18.6%
3,C=C(C)C(=O)OCCOC1CC2CC1C1C=CCC21 (stereo not given),7.04% [at 81.1 µM]
4,CC(O)CCCCn1c(=O)c2c(ncn2C)n(C)c1=O (stereo not given),0.741%
5,O=C(O)CCCCCCCCCC(=O)O,-10.2%
6,O=C(O)Cc1c(Cl)ccc(Cl)c1Cl,-0.304%
7,CC(C)(O)CCCC1=CCC(C=O)CC1 (stereo not given),-6.48% [at 81.1 µM]
8,CCCC(=O)OC,0.355%
9,CCCCCC(=O)CC,14.3% [at 81.1 µM]
10,Clc1cc(Cl)c(Cl)c(Cl)c1Cl,-9.79%
11,O=S(=O)(O)c1cc(I)c(O)c2ncccc12,2.95%
12,Cc1ccc(O)c(C(=O)c2ccccc2)c1,-0.399% [at 81.1 µM]
13,CC(C)(C)c1ccc(N)cc1,-6.97%
14,COCCCOc1cc(C[C@@H](C[C@H](N)[C@@H](O)C[C@H](C(=O)NCC(C)(C)C(N)=O)C(C)C)C(C)C)ccc1OC,-8.9%
15,CC(C)OC(=O)C(C(=O)OC(C)C)=C1SC=CS1,-0.866%
16,CCOc1ccccc1OCCN[C@H](C)Cc1ccc(OC)c(S(N)(=O)=O)c1,-3.12%
17,CCCCCCCCCCCC(C)=O,22.6%
18,C[C@H]1COc2c(C3(N)CC3)c(F)cc3c(=O)c(C(=O)O)cn1c23,17.2%
19,CC(=O)SC[C@@H](C)C(=O)N1CCC[C@H]1C(=O)N[C@@H](Cc1ccccc1)C(=O)O,-4.63%
20,CCNC(=O)C(C)OC(=O)Nc1ccccc1 (stereo not given),-5.98%

row,Compound,"activity change, negative = cytotoxicity"
1,c1cc2ccc3ccc4ccc5cccc6c(c1)c2c3c4c56,27.2% [at 2.7 µM]
2,CC(C)C(C)C,-3.42%
3,CC(=O)Nc1ccc(OCCOCCOc2ccc(NC(C)=O)cc2)cc1,0.0327%
4,COCc1nnc(-c2ccc[n+]([O-])c2)n1-c1c(Cl)c(Cl)cc2[nH]c(=O)c(=O)[nH]c12,8.96%
5,COc1cc(C(=O)NC2CCCNC2)cc(OC)c1OC (stereo not given),-0.583%
6,CC(C)C(=O)Nc1cccc(C2CN3CCSC3=N2)c1 (stereo not given),13%
7,Cc1ccc(NC(N)=O)cc1,-16.9% [at 81.1 µM]
8,COC(=O)c1c(C)cc(O)c(C)c1O,-1.84%
9,COC(=O)N/N=C/c1c[n+]([O-])c2ccccc2[n+]1[O-],-9.99%
10,Cc1ccccc1C#N,-9.31%
11,CCCCCCCCCCCCCCCCN(C)C,2.19% [at 5.95 µM]
12,CCCC(=O)CC,13.8% [at 81.1 µM]
13,CC(C)(C)C(=O)NCCCC(=O)O,10.6%
14,C[C@@H]1CCC[C@H](C)N1CCCC(O)(c1ccccc1)c1ccccn1 (stereo not given in full),2.74%
15,CC(=O)Oc1ccc(C(C)=O)cc1,0.222% [at 81.1 µM]
16,O=C(O)/C=C(\CC(=O)O)C(=O)O,-0.884%
17,Clc1ccc2c(c1)Nc1ccccc1S2,-3.12%
18,C/C(Cl)=C/CCl,-5.32% [at 81.1 µM]
19,C=C(C)C(=O)OCCCC,7.7% [at 81.1 µM]
20,O=C(O)Cc1ccccc1Oc1ccc(Cl)cc1Cl,11.9%
